CYP2C9 act: CYP2C9 (human) activation; recombinant CYP2C9, luciferin-H conversion, luminescence; stronger effect = higher value; factor 1 = untreated enzyme, 0 = blocked; activation factor at 5 µM; actives 1.4% (n = 96,000); AID 1024;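 active means activation factor of 2 or more for CYP2C9 at a 5 µM dose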
Cav32 inh: blocks human Cav3.2 T-type calcium channel; AID 449739; Cav3.2-expressing cells, Fluo-4 calcium fluorescence FDSS; stronger effect = lower value; actives 4% (n = 100,000); O95180; B-score at 10 µM;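 active means single-dose well whose peak fluorescence ratio is a statistical outlier from its plate by either plate-standardised score or position-corrected B-score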
Target sequence (O95180 whole entry, looked up): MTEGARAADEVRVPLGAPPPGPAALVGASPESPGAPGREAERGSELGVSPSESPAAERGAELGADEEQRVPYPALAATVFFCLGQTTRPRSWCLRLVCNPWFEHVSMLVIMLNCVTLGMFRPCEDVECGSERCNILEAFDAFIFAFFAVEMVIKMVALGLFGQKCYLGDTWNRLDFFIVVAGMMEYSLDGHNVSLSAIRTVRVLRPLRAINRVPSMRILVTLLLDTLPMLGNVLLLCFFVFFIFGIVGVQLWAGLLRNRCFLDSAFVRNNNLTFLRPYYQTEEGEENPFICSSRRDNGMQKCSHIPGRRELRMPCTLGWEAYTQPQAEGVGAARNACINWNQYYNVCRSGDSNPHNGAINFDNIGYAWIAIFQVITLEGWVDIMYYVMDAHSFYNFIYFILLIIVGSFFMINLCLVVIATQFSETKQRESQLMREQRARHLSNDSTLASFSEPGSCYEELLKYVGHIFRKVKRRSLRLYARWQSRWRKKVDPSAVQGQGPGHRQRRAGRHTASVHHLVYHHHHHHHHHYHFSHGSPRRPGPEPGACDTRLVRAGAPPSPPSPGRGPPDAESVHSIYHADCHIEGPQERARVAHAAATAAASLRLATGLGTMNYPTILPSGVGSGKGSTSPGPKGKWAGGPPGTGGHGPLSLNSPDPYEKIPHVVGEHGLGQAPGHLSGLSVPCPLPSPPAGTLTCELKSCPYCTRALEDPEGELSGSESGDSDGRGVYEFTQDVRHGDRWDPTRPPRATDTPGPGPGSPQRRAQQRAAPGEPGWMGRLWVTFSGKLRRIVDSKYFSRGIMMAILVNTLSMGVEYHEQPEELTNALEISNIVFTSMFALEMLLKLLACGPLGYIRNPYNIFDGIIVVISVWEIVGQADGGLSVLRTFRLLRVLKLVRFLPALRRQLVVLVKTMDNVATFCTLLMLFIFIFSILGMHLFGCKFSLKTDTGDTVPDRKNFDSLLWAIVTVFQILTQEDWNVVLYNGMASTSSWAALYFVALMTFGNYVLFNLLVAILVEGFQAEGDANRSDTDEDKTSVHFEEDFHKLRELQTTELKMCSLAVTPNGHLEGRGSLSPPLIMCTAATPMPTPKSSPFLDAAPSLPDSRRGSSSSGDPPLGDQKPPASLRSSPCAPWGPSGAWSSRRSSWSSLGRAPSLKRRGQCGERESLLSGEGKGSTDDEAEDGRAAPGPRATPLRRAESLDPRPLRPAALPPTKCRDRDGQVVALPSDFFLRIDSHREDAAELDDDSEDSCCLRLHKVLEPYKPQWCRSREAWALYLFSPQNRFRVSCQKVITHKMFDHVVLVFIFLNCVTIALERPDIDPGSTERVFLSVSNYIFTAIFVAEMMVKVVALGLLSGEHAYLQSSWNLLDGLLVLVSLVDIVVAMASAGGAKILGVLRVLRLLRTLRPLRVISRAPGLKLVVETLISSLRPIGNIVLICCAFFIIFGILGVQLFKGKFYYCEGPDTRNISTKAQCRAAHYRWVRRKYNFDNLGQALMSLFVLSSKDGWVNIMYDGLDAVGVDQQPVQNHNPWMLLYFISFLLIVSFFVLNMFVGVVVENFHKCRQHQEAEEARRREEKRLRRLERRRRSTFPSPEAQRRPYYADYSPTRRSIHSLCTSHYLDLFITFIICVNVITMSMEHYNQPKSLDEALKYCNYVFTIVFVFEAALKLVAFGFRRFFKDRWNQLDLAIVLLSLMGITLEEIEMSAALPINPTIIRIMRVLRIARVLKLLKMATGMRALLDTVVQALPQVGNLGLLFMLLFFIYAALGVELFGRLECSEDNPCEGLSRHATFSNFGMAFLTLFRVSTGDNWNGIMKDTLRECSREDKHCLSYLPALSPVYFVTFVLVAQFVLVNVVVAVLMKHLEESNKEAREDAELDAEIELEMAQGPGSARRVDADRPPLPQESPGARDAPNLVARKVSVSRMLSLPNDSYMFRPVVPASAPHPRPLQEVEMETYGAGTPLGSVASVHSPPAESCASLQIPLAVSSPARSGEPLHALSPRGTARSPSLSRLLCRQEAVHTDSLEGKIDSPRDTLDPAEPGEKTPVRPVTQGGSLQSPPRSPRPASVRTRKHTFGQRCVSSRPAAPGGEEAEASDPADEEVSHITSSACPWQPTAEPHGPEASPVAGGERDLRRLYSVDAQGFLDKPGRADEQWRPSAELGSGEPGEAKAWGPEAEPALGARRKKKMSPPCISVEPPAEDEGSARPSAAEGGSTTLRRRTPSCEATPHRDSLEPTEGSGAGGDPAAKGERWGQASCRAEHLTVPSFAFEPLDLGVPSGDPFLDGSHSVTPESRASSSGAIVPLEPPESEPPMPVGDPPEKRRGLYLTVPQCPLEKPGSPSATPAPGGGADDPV
CYP2C19 inhib: inhibitors of human CYP2C19; AID 778; actives 21% (n = 96,000); inhibition, % at 5 µM; CYP2C19 Supersomes, luciferin-H EGE luminescence, 30 min;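 active means CYP2C19 inhibition above a set limit at 5 µM in the primary screen, cut at about 50% in these data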
CYP2C19 act: increases human CYP2C19 enzyme activity. 96,000 tested, under 10 active. recombinant CYP2C19, luciferin-H EGE luminescence; stronger effect = higher value; 0 = fully inhibited enzyme, 1 = untreated enzyme. activation factor at 5 µM. P33261. AID 1025;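 active means activation factor of at least 2 at 5 µM in the primary screen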
CYP2C9 inhib: blocks human cytochrome P450 2C9 | CYP2C9 Supersomes, luciferin-H conversion, luminescence | inhibition, % at 5 µM | actives 20% (n = 96,000);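 active means blocking of liver enzyme CYP2C9 beyond about 50% at 5 µM, limit read from the data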
Hits are given with their value. Most compounds without a hit are left out; they make up all but 27% or so of the library.

Screening COc1ccccc1-c1nnc(SCc2nc3ccccc3[nH]2)n1C returned CYP2C9 act inactive, Cav32 inh inactive, CYP2C19 inhib 80, CYP2C19 act inactive and CYP2C9 inhib inactive.
`CCOC(=O)Nc1ccc2c(c1)Sc1ccccc1N2C(=O)CCN1CCOCC1` gave CYP2C9 act inactive, CYP2C19 inhib 60, CYP2C19 act inactive and CYP2C9 inhib inactive.
Screening CN(C)NC(=S)Nc1ccc(Cl)cc1 returned CYP2C9 act inactive, Cav32 inh inactive, CYP2C19 inhib 91, CYP2C19 act inactive and CYP2C9 inhib inactive.
`Cc1cccc(N(CC(O)CON=C2c3ccccc3-c3ccccc32)S(C)(=O)=O)c1` (centres undefined) gave CYP2C9 act inactive, Cav32 inh inactive, CYP2C19 inhib 98, CYP2C19 act inactive and CYP2C9 inhib 99.
For Cc1nn(Cc2cccc(C(=O)Nc3ccn(Cc4ccccc4F)n3)c2)c(C)c1[N+](=O)[O-] the results were CYP2C9 act inactive, Cav32 inh -4.3, CYP2C19 inhib inactive, CYP2C19 act inactive and CYP2C9 inhib inactive.
Screening S=c1[nH]nc(Cc2ccccc2)n1Cc1ccco1 returned CYP2C9 act inactive, Cav32 inh inactive, CYP2C19 inhib 71, CYP2C19 act inactive and CYP2C9 inhib inactive.
For CC(C)CCOC(=O)C1[C@H]2C(=O)N(Cc3cccs3)C[C@]23C=C[C@H]1O3 (some centres undefined) the results were CYP2C9 act inactive, Cav32 inh inactive, CYP2C19 inhib inactive, CYP2C19 act inactive and CYP2C9 inhib inactive.
Screening COC(=O)C1CCN(C(=O)Cc2ccc(OC)c(OC)c2)CC1 returned Cav32 inh inactive.
For COc1ccc(CNc2nc(NCc3ccc(OC)c(OC)c3)n(C(=O)c3cccs3)n2)cc1OC the results were CYP2C9 act inactive, Cav32 inh inactive, CYP2C19 inhib inactive, CYP2C19 act inactive and CYP2C9 inhib 71.
`COC(=O)c1cc(=O)n(Cc2ccc3c(c2)OCO3)c(=Nc2ccc(F)cc2)s1` gave CYP2C9 act inactive, Cav32 inh inactive, CYP2C19 inhib inactive, CYP2C19 act inactive and CYP2C9 inhib inactive.
For CC(=O)N1CCN(S(=O)(=O)c2ccc(C)cc2)C1c1ccc(N(C)C)cc1 (centres undefined) the results were CYP2C9 act inactive, Cav32 inh inactive, CYP2C19 inhib inactive, CYP2C19 act inactive and CYP2C9 inhib inactive.
Cn1c(=O)c2cc(S(=O)(=O)NCCC(=O)NCC3CCCO3)ccc2n(C)c1=O (centres undefined) was read as CYP2C9 act inactive, Cav32 inh inactive, CYP2C19 inhib inactive, CYP2C19 act inactive and CYP2C9 inhib inactive.
Screening Cc1ccccc1NC(=O)NCCN1C(=O)C2C3C=CC(C3)C2C1=O (centres undefined) returned CYP2C9 act inactive, Cav32 inh inactive, CYP2C19 inhib 50, CYP2C19 act inactive and CYP2C9 inhib inactive.
Screening C1CCc2nnc(-c3nnc4n3CCCCC4)n2CC1 returned CYP2C9 act inactive, Cav32 inh inactive, CYP2C19 inhib inactive, CYP2C19 act inactive and CYP2C9 inhib inactive.
COc1cccc(CNS(=O)(=O)c2cccc(S(=O)(=O)N3CCOCC3)c2)c1 was read as CYP2C9 act inactive, Cav32 inh inactive, CYP2C19 inhib 57.1, CYP2C19 act inactive and CYP2C9 inhib inactive.
`COc1ccc(-n2cnnc2SCC(=O)N2CCN(c3ccccc3)CC2)cc1` gave CYP2C9 act inactive, Cav32 inh inactive, CYP2C19 inhib inactive, CYP2C19 act inactive and CYP2C9 inhib inactive.
For N#CC1=C2SCN(Cc3ccccc3)CN2C(=O)CC1c1ccccc1F (centres undefined) the results were CYP2C9 act inactive, Cav32 inh inactive, CYP2C19 inhib inactive, CYP2C19 act inactive and CYP2C9 inhib 65.
For COc1ccc(CNC(=O)CCc2nc(-c3ccccc3F)no2)c(OC)c1 the results were CYP2C9 act inactive, Cav32 inh inactive, CYP2C19 inhib 74, CYP2C19 act inactive and CYP2C9 inhib 57.
For COc1ccc(OC)c(NC(=O)C23CC4CC(C2)CC(n2cnc(Br)n2)(C4)C3)c1 the results were CYP2C9 act 2.6, Cav32 inh inactive, CYP2C19 inhib 72, CYP2C19 act inactive and CYP2C9 inhib inactive.
Cc1cc(=O)oc2cc(OC(=O)CCN3C(=O)c4ccccc4C3=O)ccc12 was read as CYP2C9 act inactive, Cav32 inh inactive, CYP2C19 inhib inactive, CYP2C19 act inactive and CYP2C9 inhib inactive.
For Nc1c2c(nc3ccc(Br)cc13)N(c1ccccc1)CC2 the results were CYP2C9 act inactive, Cav32 inh inactive, CYP2C19 inhib 89, CYP2C19 act inactive and CYP2C9 inhib 87.
Screening c1cncc(-c2nc3c(ccc4ccccc43)[nH]2)c1 returned CYP2C9 act inactive, Cav32 inh inactive, CYP2C19 inhib inactive, CYP2C19 act inactive and CYP2C9 inhib inactive.
For Cc1ccccc1N(CC(=O)Nc1ccccc1C(=O)O)S(C)(=O)=O the results were CYP2C9 act inactive, Cav32 inh inactive, CYP2C19 inhib inactive, CYP2C19 act inactive and CYP2C9 inhib 89.
Screening Cc1cc(NC(=O)CCCSc2nc(-c3ccco3)cc(C(F)(F)F)n2)n(-c2ccccc2)n1 returned Cav32 inh -4.3.
For NC(=O)NC(=O)COC(=O)CCCc1c[nH]c2ccccc12 the results were CYP2C9 act inactive, CYP2C19 inhib inactive, CYP2C19 act inactive and CYP2C9 inhib inactive.
O=C(CCCCCn1c(SCC(=O)c2ccccc2)nc2ccccc2c1=O)NCc1ccco1 was read as CYP2C9 act inactive, Cav32 inh inactive, CYP2C19 inhib 82, CYP2C19 act inactive and CYP2C9 inhib 98.
For CCCOc1ccc(S(=O)(=O)NCc2ccc(OC)cc2)cc1 the results were CYP2C9 act inactive, Cav32 inh inactive, CYP2C19 inhib 58, CYP2C19 act inactive and CYP2C9 inhib inactive.
Screening O=[N+]([O-])c1cc(Cl)ccc1NCCNc1ncc(C(F)(F)F)cc1Cl returned CYP2C9 act inactive, Cav32 inh inactive, CYP2C19 inhib 88, CYP2C19 act inactive and CYP2C9 inhib inactive.
CCOC(=O)CON1C(=O)c2ccccc2C1=O was read as CYP2C9 act inactive, Cav32 inh inactive, CYP2C19 inhib inactive, CYP2C19 act inactive and CYP2C9 inhib inactive.
COC(=O)C1=C(C)N(CCCC(=O)O)C(=O)NC1c1cccc2ccccc12 (centres undefined) was read as Cav32 inh inactive.
Screening Cc1cc2cc(CNC(=O)c3ccc(S(=O)(=O)N4CCCCC4)cc3)ccc2n1C returned CYP2C9 act inactive, Cav32 inh inactive, CYP2C19 inhib inactive, CYP2C19 act inactive and CYP2C9 inhib inactive.
Cc1ccccc1-n1ncc2c(SCC(=O)N3c4ccccc4CC3C)ncnc21 (centres undefined) was read as CYP2C9 act inactive, Cav32 inh inactive, CYP2C19 inhib inactive, CYP2C19 act inactive and CYP2C9 inhib 62.
Screening Cn1c(=O)oc2cc(S(=O)(=O)Nc3cccc(F)c3)ccc21 returned Cav32 inh inactive.
For Cc1sc2nc(CN3CCOCC3)nc(NS(=O)(=O)c3ccc4c(c3)OCCO4)c2c1C the results were CYP2C9 act inactive, Cav32 inh inactive, CYP2C19 inhib inactive, CYP2C19 act inactive and CYP2C9 inhib 80.
`Cc1sc2nc(-c3cccs3)nc(N3CCCN(C)CC3)c2c1C` gave CYP2C9 act inactive, CYP2C19 inhib inactive, CYP2C19 act inactive and CYP2C9 inhib inactive.

Screening results as filed in PubChem BioAssay.
